Source: PubChem BioAssay (NMMLSC)
RGS4-Gao reg – modulators of RGS4 binding to Galphao, primary screen, biochemical, multiplexed bead flow cytometry; Guanine nucleotide-binding protein G(o) subunit alpha (Homo sapiens), P09471; actives lie on both sides; binding response (% of control), % at 10 µM; 0.33% of 220,000 active; AID 1415, 2008; in the data active = binding response below about 49% or above about 150%; inactive = in between;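 note: fluorescent Galphao activated with aluminum fluoride binding bead-coupled RGS4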
Target sequence (P09471 whole entry, looked up): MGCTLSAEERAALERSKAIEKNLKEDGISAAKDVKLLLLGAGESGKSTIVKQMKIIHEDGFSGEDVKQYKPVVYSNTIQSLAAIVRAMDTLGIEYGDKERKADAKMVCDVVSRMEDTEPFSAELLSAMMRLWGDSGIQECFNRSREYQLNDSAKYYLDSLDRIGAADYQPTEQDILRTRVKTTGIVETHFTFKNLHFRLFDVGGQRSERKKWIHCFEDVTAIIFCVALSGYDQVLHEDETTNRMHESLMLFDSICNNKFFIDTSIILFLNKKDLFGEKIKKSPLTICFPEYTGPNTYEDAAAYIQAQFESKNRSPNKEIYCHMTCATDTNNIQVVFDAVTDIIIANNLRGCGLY
RGS8-Gao – RGS8-Galphao binding modulators, primary screen, biochemical, multiplexed bead flow cytometry | actives lie on both sides | response (percent of control binding), % at 10 µM | 0.34% of 220,000 active | AID 1423, 2008; in the data active = response below about 60% or above about 140%; inactive = in between;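 note: Galphao activated as the GDP aluminium fluoride complex binding bead-coupled RGS8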
GSH fluor – compound fluorescence on glutathione beads, profiling panel, artefact control, biophysical, 488/530 nm, flow cytometry; GSH beads flow cytometry, compound fluorescence 488/530 nm; active compounds read high; fluorescence (KMESF) at 10 µM; 0.25% of 190,000 active; in the data active = fluorescence above about 89;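 note: glutathione beads carrying GST-tagged Bcl family fusion proteins plus one bare bead set; values are compound well signal with DMSO vehicle wells as background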
RGS16-Gao – modulators of RGS16 binding to Galphao, primary screen, biochemical, human proteins, multiplexed bead flow cytometry; binding response (% of control), % at 10 µM; 0.38% of 220,000 active; bead-based flow cytometry RGS16-Galphao binding, fluorescence; actives lie on both sides; Regulator of G-protein signaling 16 (Homo sapiens) + Guanine nucleotide-binding protein …; call rule not given here;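 note: Galphao activated by GDP with aluminum fluoride before binding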
Target sequence (O15492 whole entry, looked up): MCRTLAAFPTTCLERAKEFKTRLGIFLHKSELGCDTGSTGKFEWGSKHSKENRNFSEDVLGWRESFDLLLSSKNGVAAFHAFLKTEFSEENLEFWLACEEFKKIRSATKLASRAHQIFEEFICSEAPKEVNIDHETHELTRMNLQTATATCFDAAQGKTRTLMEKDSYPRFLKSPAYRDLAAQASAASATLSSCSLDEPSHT
Target sequence (P09471 whole entry, looked up): as the sequence (P09471 whole entry, looked up) above
Avidin fluor – green autofluorescence of compounds with avidin beads – biophysical, 488/530 nm, flow cytometry, artefact control, profiling panel | compound fluorescence 488/530 nm; active compounds read high | fluorescence (KMESF) at 10 µM | 0.38% of 220,000 active; in the data active = fluorescence above about 47
RGS7-Gao – RGS7-Galphao binding modulators, primary screen, biochemical, multiplexed bead flow cytometry; Guanine nucleotide-binding protein G(o) subunit alpha (Homo sapiens), P09471; actives lie on both sides; binding response (% of control), % at 10 µM; 0.35% of 220,000 active; in the data active = binding response below about 49% or above about 150%; inconclusive = no clear call, values can overlap the other calls; inactive = in between;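 note: fluorescent Galphao held in activated GDP-AlF4 state binding bead-coupled RGS7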
Starred values were filed as active, the others as inactive; ? = inconclusive; / = no result given; + = active, no number; [ ] = dose if it differs, or a comment. This is a sample that favours compounds with a hit; in the whole collection about 1.2% have one here.

SMILES | RGS4-Gao reg | RGS8-Gao | GSH fluor | RGS16-Gao | Avidin fluor | RGS7-Gao
COCCN(C(=O)Nc1ccc(OC)cc1OC)C1CCN(C(C)C)CC1 | 105 | 104 | 35 | 103 | 51* | 133
CCOC(=O)c1[nH]c2ccc(OC)cc2c1NC(C)=O | 106 | 101 | 15 | 102 | 62* | 121
CCc1cc2ccccc2nc1SCC(=O)Nc1cc(C)on1 | 106 | 108 | 25 | 116 | 12 | 105
Cc1ccc(NC(=O)c2cccc3c2-c2ccccc2C3=O)cc1C | 101 | 100 | 21 | 98 | 15 | 102
C=CCn1c(C(CCC(C)C)CC(C)(C)O)n[nH]c1=S (stereo unspecified) | 102 | 103 | 28 | 94 | 6 | 111
C/C(=N\NC(=O)c1ccn(C)n1)c1cccc(NC(=O)c2ccc(C)s2)c1 | 99 | 101 | 16 | 103 | 3 | 100
Cn1c2ccccc2c2c(C(=O)N3CCN(c4ccccn4)CC3)cn(C3CCCC3)c(=O)c21 | 103 | 102 | 13 | 107 | 9 | 103
CC(=O)N(c1cccc(Br)c1)c1nc(C)cc(C)c1C#N | 101 | 98 | / | 101 | 4 | ?
C=CCn1c(SCC(=O)c2ccc(O)c(O)c2)nnc1-c1ccccc1OC | 57 | 68 | 247* | 53 | 4 | 55
COc1ccc(S(=O)(=O)N2CCCCCC2)cc1NC(=O)Cc1ccccc1 | 98 | 97 | 8 | 102 | 48* | 106
CC(C)Oc1cccc(C(=O)NC(=S)Nc2cccc(NC(=O)c3ccccc3Cl)c2)c1 | 92 | 82 | 10 | 32 | 8 | 93
Cc1nnc(SCC(=O)NCC2CCCO2)n1-c1ccccc1 (stereo unspecified) | 97 | 99 | 273* | 100 | 9 | 95
CC(C)(C)c1ccc(C(=O)CC(=O)c2cc(Cl)ccc2O)cc1 | 107 | 101 | 245* | 110 | 8 | 103
Cc1cccc(OCc2nnc(SCC(=O)c3ccccc3)o2)c1 | 105 | 98 | 14 | 104 | 64* | 130
O=C(Nn1c(C2CCCCC2)nc2ccccc2c1=O)c1ccc([N+](=O)[O-])cc1 | 102 | 115 | 13 | 121 | 14 | 102
CCCN(CCC)S(=O)(=O)c1cccc(-c2csc(C)n2)c1 | 102 | 104 | / | 104 | 3 | ?
Cc1ccc(NC(=O)c2ccc3c(c2)C(=O)N(CC2CCCO2)C3=O)cc1C (stereo unspecified) | 100 | 103 | 9 | 109 | 7 | 103
O=C(NCc1ccco1)C(NS(=O)(=O)c1cccc2nsnc12)c1ccccc1 (stereo unspecified) | 99 | 100 | 21 | 98 | 52* | 108
Cc1nn(-c2ccccc2)c(C)c1[N+](=O)[O-] | 100 | 97 | 15 | 80 | 5 | 99
CC(C(=O)OCc1nnc(-c2ccccc2)o1)N1C(=O)c2ccccc2C1=O (stereo unspecified) | 111 | 107 | 263* | 119 | 7 | 112
COc1cc(-c2nc3oc4ccccc4c(=O)c3c(=O)n2Cc2ccco2)cc(OC)c1OC | 103 | 91 | 21 | 98 | 49* | 138
O=C(Nc1ccc(Cl)c(C(F)(F)F)c1)N1CCCC(O)C1 (stereo unspecified) | 94 | 96 | 14 | 101 | 66* | 112
Cc1onc(-c2ccccc2Cl)c1C(=O)NCc1cccs1 | 101 | 103 | 22 | 103 | 17 | 102
CC(Oc1ccc(Cl)cc1Cl)c1nc(-c2ccc(NC(=O)c3ccccn3)cc2)no1 (stereo unspecified) | 104 | 102 | 108* | 99 | 7 | 104
CN1CCN(c2ccc(Cl)cc2NC(=O)C2COc3ccccc3O2)CC1 (stereo unspecified) | 96 | 102 | 264* | 111 | 7 | 97
SMILES | RGS4-Gao reg | RGS8-Gao | GSH fluor | RGS16-Gao | Avidin fluor | RGS7-Gao
CC(C)NC(=O)CSCc1c(F)cccc1Cl | 94 | 98 | 121* | 96 | 5 | 98
O=C(Nc1cccnc1)c1c(O)c2cccc3c2n(c1=O)CC3 | 171*[activator] | 120 | 231* | 125 | 9 | 134
CC(=O)NC12CC3CC(C1)CC(C(=O)OCC(=O)Nc1ncc(Cl)c(C)c1Cl)(C3)C2 | 98 | 100 | 262* | 96 | 8 | 102
CCc1nc(SCC(=O)c2ccccc2)c2ccccc2n1 | 100 | 102 | 12 | 100 | 9 | 100
CCN(Cc1ccccc1)C(c1ccncc1)c1nnnn1C(C)(C)C (stereo unspecified) | 102 | 100 | 27 | 103 | 49* | 105
Cc1cc(C)cc(OCC(=O)NNC(=O)CCC(=O)NCc2ccccc2)c1 | 98 | 98 | 152* | 94 | 3 | 99
CCCCN1C(=O)N(C)C2NC(=O)NC21 (stereo unspecified) | 100 | 98 | 14 | 102 | 10 | 98
CCN(CC)c1ccc2cc(-c3nc(-c4ccc(OC)cc4)cs3)c(=O)oc2c1 | 808*[activator] | 177*[activator] | 445* | 923*[activator] | 636* | +[activator]
CC1CN(C(=O)/C=C/c2ccc([N+](=O)[O-])s2)CC(C)O1 (stereo unspecified) | 106 | 106 | 20 | 111 | 23 | 103
CCOC(=O)C1C(c2cccs2)NC(=O)N(C)C1(O)C(F)(F)F (stereo unspecified) | 100 | 98 | 10 | 94 | 59* | 107
COc1cc2[nH]c(=O)n(CCC(=O)NC3CCCC3)c(=O)c2cc1OC | 107 | 103 | 23 | 103 | 68* | 120
O=C(O)c1cc(N2C(=O)C3CC=CCC3C2=O)ccc1NCc1cccnc1 (stereo unspecified) | 100 | 101 | 59 | 99 | 11 | 102
O=C(O)c1ccccc1C(=O)c1ccc(Br)s1 | 99 | 101 | 12 | 100 | 11 | 103
COc1ccc(C2CC(c3ccccc3)Nc3nc(N)nn32)cc1 (stereo unspecified) | 100 | 100 | 17 | 104 | 50* | 112
CC(C(=O)N1c2ccc(F)cc2CCC1C)N1C(=O)c2ccccc2C1=O (stereo unspecified) | 95 | 97 | 17 | 97 | 48* | 97
COc1ccc(N2CCN(C(=O)c3cccn4c(=O)c5ccccc5nc34)CC2)cc1 | 101 | 102 | 17 | 105 | 11 | 101
CCCOC(=O)c1ccc(NC(=O)c2ccoc2C)cc1 | 98 | 98 | 27 | 100 | 51* | 106
O=C(CCCn1nnc2ccccc2c1=O)N[C@H](C(=O)O)c1ccccc1 | 117 | 98 | / | 97 | 49* | ?
COc1cccc(N/C=C/C(=O)c2ccc(Cl)cc2)c1 | 89 | 82 | 6 | 66 | 1 | 95
O=C(NC1CCCc2ccccc21)c1cccnc1 (stereo unspecified) | 102 | 101 | 256* | 106 | 7 | 103
